PubChem BioAssay AID463187 (University of Pittsburgh Molecular Library Screening Center, 2010)
Among all 220,000 compounds or so, about 1,500 (0.68%) were called active. This is one part of a sample in which actives are shown more often than they occur. Values without a mark were called inactive.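 The calls were made as follows: active = Hck-Nef kinase inhibition above about 50% (limit read from the data); inactive = inhibition below that limit.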

Target: Tyrosine-protein kinase HCK (Homo sapiens) (UniProt P08631)
Sequence (P08631 whole entry, looked up): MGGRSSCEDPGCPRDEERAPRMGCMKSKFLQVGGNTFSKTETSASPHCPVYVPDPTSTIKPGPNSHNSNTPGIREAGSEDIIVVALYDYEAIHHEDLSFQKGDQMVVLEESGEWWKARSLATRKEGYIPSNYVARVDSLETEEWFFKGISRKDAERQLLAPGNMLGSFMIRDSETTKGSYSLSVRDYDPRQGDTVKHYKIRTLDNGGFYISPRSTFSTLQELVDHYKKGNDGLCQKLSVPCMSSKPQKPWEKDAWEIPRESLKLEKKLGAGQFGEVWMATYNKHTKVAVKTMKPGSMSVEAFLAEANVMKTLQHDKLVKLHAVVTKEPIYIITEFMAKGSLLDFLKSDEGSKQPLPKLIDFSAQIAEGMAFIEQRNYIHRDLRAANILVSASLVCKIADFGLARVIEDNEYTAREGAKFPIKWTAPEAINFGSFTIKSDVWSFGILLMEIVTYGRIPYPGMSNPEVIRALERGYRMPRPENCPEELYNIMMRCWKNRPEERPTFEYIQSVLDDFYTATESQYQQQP
Assay: Hck:Nef complex kinase activity blockers – biochemical, Z-Lyte FRET, 384-well, Hck-YEEI, primary screen (AID 463187);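 also: 0% = DMSO with Hck plus Nef and 100% = Hck alone without Nef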
Settings: Recombinant Hck-YEEI plus Nef, Z-Lyte FRET kinase assay; at 20 µM; stronger effect = higher value

First: C/C(CC(=O)Nc1ccc(C)cc1C)=N\NC(=O)C(C)C
Second: Cc1nn(CC(=O)Nc2ccc(N(C)C)cc2)c(C)c1[N+](=O)[O-]
The inhibition of the first is higher: 14.7% for the first, 4.36% for the second.

Going from NC(=O)Nc1ccccc1C(=O)NCCc1ccccc1 to CC(=O)Nc1ccc(SCC(=O)Nc2ccccc2Oc2ccccc2)cc1, the inhibition falls from 1.58% to 0.985%.

First: COc1ccc(Cl)cc1S(=O)(=O)N1CCC(O)(c2ccc(Cl)cc2)CC1
Second: Cc1ccc(CN(C(=O)c2sc3ccccc3c2Cl)C2CCS(=O)(=O)C2)cc1 (stereo not given)
The inhibition of the first is higher: 3.69% for the first, 3.1% for the second.

First: CS(=O)(=O)N(CC(O)Cn1c2ccccc2c2ccccc21)c1cccc2ccccc12 (stereo not given)
Second: O=C1c2ccccc2S(=O)(=O)N1CC(O)Cn1c2ccccc2c2ccccc21 (stereo not given)
The inhibition of the first is higher: 0.481% for the first, 0.294% for the second.

First: Cn1cnnc1Sc1ccc(CN2CCN(C3CCCC3)C(CCO)C2)o1 (stereo not given)
Second: CCOC(=O)/C(C#N)=C/c1cn(CCC(=O)O)nc1-c1ccc(Br)cc1
The inhibition of the first is lower: -5.92% for the first, 20.2% for the second.

Compared with COC(=O)CCCC1=CC2=CC(=O)C(C)(OC(=O)c3cccs3)C(=O)C2=CN1CC1CC1 (stereo not given), COC(=O)CCCC1=CC2=CC(=O)C(C)(OC(=O)c3cccs3)C(=O)C2=CN1CC(C)C (stereo not given) is higher in inhibition: 10.7% for the first, 23.4% for the second.

Going from O=C(O)/C=C/c1cn(Cc2ccccc2)nc1-c1cccs1 to Cc1onc(C(=O)NN)c1C(=O)N1CCN(C(c2ccccc2)c2ccccc2)CC1, the inhibition rises from -1.06% to 16.6%.

Compared with N/C(=N\S(=O)(=O)c1cc(C(F)(F)F)cc(C(F)(F)F)c1)c1cccs1, COc1ccc(NC(=S)NCc2cccs2)c(OC)c1 is higher in inhibition: -0.264% for the first, 0.854% for the second.

O=[N+]([O-])c1ccccc1N/N=C1\CCc2ccccc21 was tested, and the inhibition was -4.18%.

CCCCN(CCCC)CC(O)Cn1c2ccccc2c(=O)c2ccccc21 (stereo not given) was tested, and the inhibition was 119% (active).
In the case of COC/C=C/C1=CC2=CC(=O)C(C)(OC(=O)CCC(=O)OC)C(=O)C2=CO1 (stereo not given), the inhibition is reported as 51.9% (active).
O=C(O)CCn1cc(/C=C/C(=O)c2ccc(Cl)cc2)c(-c2cccc(Br)c2)n1 was tested, and the inhibition was 55% (active).
